# In PubChem BioAssay:
# “And” between values parts separate entries of the source, which are not always exact repeats. Equal entries are not always repeated. For some assays here: Measured potencies and affinities stand elsewhere. Some structures have more than one record in an assay (separate samples or runs), and their calls can disagree. The source made the active and inactive calls. Unless noted, the rule behind the calls is not given here.
# Legend:
# [1] = antimalarial activity against Dd2 strain (AID 2302;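 active = growth inhibition above 50% at the single 2 µM test dose, taken to imply half-maximal potency below 2 µM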;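 note: 0% = DMSO untreated growth and 100% = chloroquine plus artemisinin killed control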); details: P. falciparum Dd2 in RBCs, LDH growth readout, 72 h; at 2 µM; stronger effect = higher value
# [2] = HepG2 cytotoxicity, primary screen, cytotoxicity control for P. falciparum antimalarial project, cell-based, ATP luminescence (AID 2303;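 active = inhibition above 50%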;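 note: 0% = DMSO wells and 100% = digitonin-killed cells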); details: HepG2 viability, 24-48 h, at 10 µM, stronger effect = higher value
# [3] = target: L-lactate dehydrogenase (Plasmodium falciparum (isolate CDC / Honduras)) (UniProt Q27743); assay: PfLDH activity inhibition – cell lysate, 3D7 strain, counter-screen for P. falciparum growth inhibition project (AID 2304);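 note: 0% = vehicle and 100% = reference inhibitor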; details: P. falciparum 3D7 crude extract, LDH APAD/NBT absorbance; at 2 µM; stronger effect = higher value
# Chain of L-lactate dehydrogenase (Plasmodium falciparum (isolate CDC / Honduras)) (Q27743 whole entry, looked up): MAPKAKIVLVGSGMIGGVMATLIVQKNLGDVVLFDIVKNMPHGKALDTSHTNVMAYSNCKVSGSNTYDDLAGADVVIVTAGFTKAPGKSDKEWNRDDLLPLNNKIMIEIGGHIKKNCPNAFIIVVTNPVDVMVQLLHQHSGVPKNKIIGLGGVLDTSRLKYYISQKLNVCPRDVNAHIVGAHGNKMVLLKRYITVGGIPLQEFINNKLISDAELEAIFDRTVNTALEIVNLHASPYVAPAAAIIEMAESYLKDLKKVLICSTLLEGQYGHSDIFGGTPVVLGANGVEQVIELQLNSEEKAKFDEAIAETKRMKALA
# [4] = inhibition of 3D7 malaria parasite growth – strain 3D7 (AID 2306);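 note: 0% = DMSO wells and 100% = chloroquine plus artemisinin control wells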; details: P. falciparum 3D7 erythrocytic growth, LDH absorbance, 72 h; at 2 µM; stronger effect = higher value
# [5] = target: Calcium-dependent protein kinase 1 (Plasmodium falciparum (isolate 3D7)) (UniProt P62344); assay: PfCDPK1 kinase inhibitors, biochemical, TCAMS library (AID 1159585; cut-off not given, nearly all actives have IC50 up to about 0.98 µM;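 note: inhibitors leave more ATP so luminescence rises with inhibition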); details: recombinant PfCDPK1, Kinase-Glo ATP depletion luminescence
# Chain of Calcium-dependent protein kinase 1 (Plasmodium falciparum (isolate 3D7)) (P62344 whole entry, looked up): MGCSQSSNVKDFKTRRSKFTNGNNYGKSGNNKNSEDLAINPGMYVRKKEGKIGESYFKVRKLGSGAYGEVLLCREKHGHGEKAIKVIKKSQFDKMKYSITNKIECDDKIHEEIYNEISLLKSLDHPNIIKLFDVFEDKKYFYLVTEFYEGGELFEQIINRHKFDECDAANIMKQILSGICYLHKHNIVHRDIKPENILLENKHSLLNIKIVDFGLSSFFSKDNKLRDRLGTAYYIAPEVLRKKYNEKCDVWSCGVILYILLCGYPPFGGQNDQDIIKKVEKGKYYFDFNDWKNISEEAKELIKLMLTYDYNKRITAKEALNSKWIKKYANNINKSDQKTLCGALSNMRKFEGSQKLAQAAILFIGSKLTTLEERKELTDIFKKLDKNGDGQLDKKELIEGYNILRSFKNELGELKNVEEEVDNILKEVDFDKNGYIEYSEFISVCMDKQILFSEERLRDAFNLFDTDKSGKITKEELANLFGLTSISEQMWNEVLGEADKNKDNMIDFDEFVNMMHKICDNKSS
# [6] = target: Plasmodium falciparum protein kinase 6 (PK6, PF3D7_1337100) (UniProt Q8IDW1); assay: PfPK6 kinase inhibitors, biochemical, TCAMS library (AID 1159586); details: recombinant PfPK6, Kinase-Glo ATP depletion luminescence
# Chain of Plasmodium falciparum protein kinase 6 (PK6, PF3D7_1337100) (Q8IDW1 1-305): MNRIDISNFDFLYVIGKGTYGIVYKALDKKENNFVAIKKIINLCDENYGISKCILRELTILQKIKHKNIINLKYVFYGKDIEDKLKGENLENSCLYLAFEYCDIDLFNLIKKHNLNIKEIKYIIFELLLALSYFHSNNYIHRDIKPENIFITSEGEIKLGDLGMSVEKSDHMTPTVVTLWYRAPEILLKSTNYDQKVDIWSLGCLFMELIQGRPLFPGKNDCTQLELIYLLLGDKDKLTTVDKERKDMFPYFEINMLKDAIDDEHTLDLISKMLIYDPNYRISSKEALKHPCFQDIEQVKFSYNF
# [7] = target: Protein kinase 7 (PK7), Plasmodium falciparum 3D7 (PF3D7_0213400) (UniProt Q7YTF7); assay: inhibition of Plasmodium PK7 catalytic activity – biochemical, TCAMS antimalarial set, Kinase-Glo luminescence (AID 1159587); details: recombinant PfPK7, Kinase-Glo ATP depletion luminescence
# Chain of Protein kinase 7 (PK7), Plasmodium falciparum 3D7 (PF3D7_0213400) (Q7YTF7 1-343): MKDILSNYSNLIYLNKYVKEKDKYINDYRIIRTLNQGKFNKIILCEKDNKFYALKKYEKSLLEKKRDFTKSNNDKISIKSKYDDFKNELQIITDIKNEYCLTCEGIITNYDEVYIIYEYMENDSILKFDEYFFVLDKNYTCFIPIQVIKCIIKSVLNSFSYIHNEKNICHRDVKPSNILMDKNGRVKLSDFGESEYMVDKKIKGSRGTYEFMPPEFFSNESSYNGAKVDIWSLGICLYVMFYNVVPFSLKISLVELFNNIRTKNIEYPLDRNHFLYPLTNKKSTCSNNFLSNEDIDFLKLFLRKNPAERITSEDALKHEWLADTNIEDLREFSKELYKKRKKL
# [8] = target: Calcium-dependent protein kinase 4 (Plasmodium falciparum (isolate 3D7)) (UniProt Q8IBS5); assay: PfCDPK4 kinase inhibitors, biochemical, TCAMS library (AID 1159588; cut-off not given, nearly all actives have IC50 up to about 0.91 µM); details: recombinant PfCDPK4, Kinase-Glo ATP depletion luminescence
# Chain of Calcium-dependent protein kinase 4 (Plasmodium falciparum (isolate 3D7)) (Q8IBS5 whole entry, looked up): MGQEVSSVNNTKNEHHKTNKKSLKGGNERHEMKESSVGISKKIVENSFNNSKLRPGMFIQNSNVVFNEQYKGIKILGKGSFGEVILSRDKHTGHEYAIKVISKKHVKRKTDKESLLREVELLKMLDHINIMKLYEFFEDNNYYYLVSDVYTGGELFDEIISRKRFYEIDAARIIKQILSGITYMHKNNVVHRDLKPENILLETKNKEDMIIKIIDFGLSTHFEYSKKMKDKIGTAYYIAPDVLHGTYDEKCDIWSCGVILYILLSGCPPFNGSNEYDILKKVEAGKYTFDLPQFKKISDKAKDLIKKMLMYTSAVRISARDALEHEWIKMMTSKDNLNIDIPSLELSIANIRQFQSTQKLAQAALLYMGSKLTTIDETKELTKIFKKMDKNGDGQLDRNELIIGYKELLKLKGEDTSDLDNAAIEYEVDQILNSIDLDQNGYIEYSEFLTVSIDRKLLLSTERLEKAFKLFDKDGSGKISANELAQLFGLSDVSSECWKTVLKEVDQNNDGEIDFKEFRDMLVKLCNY
SMILES,growth inhibition [1],inhibition [2],inhibition [3],growth inhibition [4],outcome [5],outcome [6],outcome [7],outcome [8]
NCc1ccc(-c2ccccc2CN(C(=O)Nc2ccccc2)C2CCN(Cc3ccccc3)CC2)cc1,35% (inactive),36% (inactive),3% (inactive),100% (active),inactive,inactive,inactive,inactive
CCN(CC)CCOC(=O)C(OC)(c1ccccc1)c1ccccc1,6% (inactive),-4% (inactive),2% (inactive),97% (active),inactive,inactive,inactive,inactive
CCCCCc1cc(O)c2c(c1)OC(C)(C)CC2C1=CCN(Cc2cnc3ccccc3c2)CC1 (stereo not drawn),98% (active),27% (inactive),0% (inactive),98% (active),inactive,inactive,inactive,inactive
O=C(/C=C/c1ccc(Cl)c(Cl)c1)NCC1CCC(N2CCC(c3c[nH]c4ccccc34)CC2)CC1 (stereo not drawn),95% (active),48% (inactive),-1% (inactive),101% (active),inactive,inactive,inactive,inactive
Cc1ccc(CC(C)NCC(O)c2cccc(C#N)c2)cc1 (stereo not drawn),86% (active),2% (inactive),-2% (inactive),94% (active),inactive,inactive,inactive,inactive
OC(CNC1CCCCCCC1)c1ccc(Cl)c(Cl)c1 (stereo not drawn),99% (active),17% (inactive),-5% (inactive),100% (active),inactive,inactive,inactive,inactive
COc1ccc(C=CC(=O)NC2CCC(CN3CCC(c4c[nH]c5ccccc45)CC3)CC2)cc1 (stereo not drawn),60% (active) and 61% (active),13% (inactive) and 30% (inactive),-6% (inactive) and -7% (inactive),100% (active),inactive,inactive,inactive,inactive
CC[C@H]1CN2CC[C@H]1C[C@H]2[C@H](O)c1cc(-c2ccccc2C)nc2ccc(OC)cc12,98% (active),16% (inactive),2% (inactive),100% (active),inactive,inactive,inactive,inactive
Cc1ccc2c(C3=CCN(CCCCC4(C)C(=O)Nc5ccccc54)CC3)c(C)[nH]c2c1 (stereo not drawn),91% (active),9% (inactive),-3% (inactive),95% (active),inactive,inactive,inactive,inactive
CC(C)(C)c1ccc(Cn2nc(C(=O)N3CCN(C(=O)C4CCCO4)CC3)c3ccccc32)cc1 (stereo not drawn),83% (active),-2% (inactive),-3% (inactive),90% (active),inactive,inactive,inactive,inactive
O=C(/C=C/c1ccc(Cl)c(Cl)c1)N1CCC(CN2CCC(c3c[nH]c4ccc(O)cc34)CC2)CC1,100% (active),44% (inactive),-7% (inactive),101% (active),inactive,inactive,inactive,inactive
NCC(=O)c1cc2c(cc1N)OCCO2,42% (inactive),64% (active),0% (inactive),89% (active),inactive,inactive,inactive,inactive
O=C(/C=C/c1ccccc1O)NC1CCC(CN2CCC(c3c[nH]c4ccccc34)CC2)CC1 (stereo not drawn),73% (active) and 45% (inactive),11% (inactive) and 22% (inactive),-1% (inactive) and 5% (inactive),101% (active) and 103% (active),inactive,inactive,inactive,inactive
O=C(NC1CCC(CN2CCC(c3c[nH]c4ccccc34)CC2)CC1)c1ccc(-c2ccccc2[N+](=O)[O-])o1 (stereo not drawn),34% (inactive),24% (inactive),-2% (inactive),100% (active),inactive,inactive,inactive,inactive
COc1ccc(OC)c(C=CC(=O)NC2CCC(CN3CCC(c4c[nH]c5ccccc45)CC3)CC2)c1 (stereo not drawn),62% (active),43% (inactive),-4% (inactive),98% (active),inactive,inactive,inactive,inactive
Cc1cc(NC(=O)[C@@H](Nc2ccc(C#N)c3ccccc23)C2CCCCC2)ccc1F,83% (active),10% (inactive),0% (inactive),95% (active),inactive,inactive,inactive,inactive
